High-throughput results from PubChem.
CHO-K1 Ca PAM – counter-screen for M1 PAMs: effect in parental CHO-K1 cells. ATP EC20, Fluo-8 calcium fluorescence; 0% at ATP EC20, 100% at ATP max. activation, % at 3 µM. 360,000 compounds, 0.02% hits;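 active means activation above the run cutoff, the mean activation of all test compounds plus 3 SD, cut at about 40% in these data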;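 further: peak over basal fluorescence ratio in a 140 s read after ATP addition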
CHO-K1 Ca ag – M1 agonist counterscreen hit in parental CHO-K1 cells; activation, % at 3 µM; AID 602248; Fluo-8 calcium fluorescence; scaled to maximal ATP response, vehicle zero; 360,000 compounds, 0.48% hits; in the data active means activation above about 15%;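 further: untransfected CHO-K1 host cells lacking M1 receptor as counterscreen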
CHRM1 antagonist – blocks human M1 muscarinic receptor. P11229. CHO-K1 hM1, Fluo-8 calcium fluorescence, ACh EC80 antagonist. inhibition, % at 3 µM. 360,000 compounds, 1.3% hits;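 active means percent inhibition above its own plate's cutoff, namely the mean of that plate's compound wells plus 3 SD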;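 further: peak over basal fluorescence ratio during 140 s after agonist addition; 0% = ACh EC80 plus DMSO and 100% = DMSO alone without agonist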
Target sequence (P11229 whole entry, looked up): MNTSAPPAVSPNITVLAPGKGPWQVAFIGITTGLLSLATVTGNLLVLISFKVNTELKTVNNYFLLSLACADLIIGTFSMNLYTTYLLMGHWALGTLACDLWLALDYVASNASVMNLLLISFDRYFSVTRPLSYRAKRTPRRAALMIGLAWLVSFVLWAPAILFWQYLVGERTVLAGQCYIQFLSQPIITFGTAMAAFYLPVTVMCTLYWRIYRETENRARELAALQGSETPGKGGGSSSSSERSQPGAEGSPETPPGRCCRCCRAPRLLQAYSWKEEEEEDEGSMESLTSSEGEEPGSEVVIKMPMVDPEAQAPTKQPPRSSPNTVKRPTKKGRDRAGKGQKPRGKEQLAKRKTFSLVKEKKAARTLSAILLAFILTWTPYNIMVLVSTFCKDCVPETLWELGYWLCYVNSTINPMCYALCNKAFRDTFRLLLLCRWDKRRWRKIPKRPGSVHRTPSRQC
CHO-K1 Ca antag – nonselective inhibitor or artifact in parental CHO-K1 cells; ATP-induced calcium, Fluo-8 fluorescence; inhibition, % at 3 µM; 360,000 compounds, 0.6% hits; AID 602250;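 active means inhibition above a per-plate cutoff, the plate's mean sample inhibition plus 3 SD, cut at about 24% in these data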;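 further: 0% = DMSO plus EC80 ATP and 100% = DMSO alone without ATP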
M1 ag – agonists of human M1 muscarinic receptor; P11229; 360,000 compounds, 0.33% hits; activation, % at 3 µM; CHO-K1 hM1, Fluo-8 calcium fluorescence, agonist mode; 0% DMSO, 100% acetylcholine EC100;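 active means activation above the run's mean compound activation plus 3 SD, cut at about 16% in these data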;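 further: peak over basal fluorescence ratio within a 140 s kinetic read after compound addition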
M1 PAM – positive allosteric modulators of human M1 muscarinic receptor | P11229 | 360,000 compounds, 0.088% hits | CHO-K1 hM1, Fluo-8 calcium fluorescence, ACh EC20; 0% = ACh EC20, 100% = maximal ACh | activation, % at 3 µM; in the data active means activation above about 19%, passing the limit was not always enough
* marks the source's active call; other numbers are inactive results; . = not tested or not shown; ! = repeats disagree. Only some compounds are listed: those with a hit (about 2.3% of all), similar ones and a draw of the others.

SMILES | CHO-K1 Ca PAM | CHO-K1 Ca ag | CHRM1 antagonist | CHO-K1 Ca antag | M1 ag | M1 PAM
N=c1sccn1CC(=O)Nc1cccc(S(N)(=O)=O)c1 | -1 | 0 | 35* | 2 | -3 | 19
Cc1ccc(F)c(CNC(=O)C2CCC(=O)N(Cc3ccccn3)C2)c1F (configuration not stated) | 0 | 0 | -3 | 27* | -5 | 2
Cc1nc(SCC(=O)NC2CCS(=O)(=O)C2)c2c3c(sc2n1)CCC3 (configuration not stated) | 9 | 1 | -12 | -10 | -3 | 8
COC(=O)c1ccc(CN2CCCC(C(=O)c3ccccc3OC)C2)cc1 (configuration not stated) | 10 | 1 | 7 | -13 | 27* | -6
Cc1cnc(CNC(=O)c2ccc3oc(C(C)C)nc3c2)[nH]1 | -14 | 2 | -5 | 7 | -6 | 5
CCOC(=O)c1cc(-c2ccc(F)cc2)n(CC(=O)N2CCCC2)c1C | 12 | 15* | -6 | 3 | -2 | 5
CC(Sc1nnc(-c2cccnc2)n1-c1ccccc1)C(=O)NCc1ccc2c(c1)OCO2 (configuration not stated) | -14 | 0 | -10 | -4 | -4 | -4
Cc1ccccc1NC(=S)N1CCN(c2ccccc2)CC1 | 5 | 0 | -13 | -2 | -2 | 4
COc1ccccc1OCC(=O)N/N=C1\CCCCc2ccccc21 | 2 | 3 | -7 | -10 | -3 | 6
O=C(COC(=O)c1cc(S(=O)(=O)N2CCCC2)ccc1O)Nc1ccc(SC(F)F)cc1 | 14 | 15* | 10 | 12 | 5 | -4
O=C(CSc1ncccn1)NCc1cccc(Cl)c1 | 0 | 1 | -6 | -7 | -12 | 12
CCOC(=O)CCS(=O)(=O)c1ccc(-c2ccc(S(=O)(=O)CCC(=O)OCC)cc2)cc1 | 14 | 2 | -12 | -26 | 0 | 3
COC(=O)c1ccc(CSc2nnc(C)n2N)o1 | 20 | 1 | -10 | -8 | -7 | 12
COc1cc2cc(CCOC(=O)c3ccc(C(F)(F)F)cc3)oc(=O)c2cc1OC | 15 | 0 | 7 | -8 | -3 | 2
CCCOc1cccc(C(=O)N/N=C/c2coc3ccccc3c2=O)c1 | -23 | 0 | 30* | 20 | 0 | 1
COc1ccc(NC(=O)c2ccc(COc3ccc(C)cc3)o2)cc1 | 16 | 3 | 0 | -29 | -2 | 0
FC(F)(F)c1cc(CCN2CCNC[C@@H]2CC2CCCCC2)cc(C(F)(F)F)c1 | 20 | 0 | 36* | -16 | 12 | -8
COc1ccc(CCNc2nc3ccccc3n3nnnc23)cc1OC | 0 | 2 | 5 | 27* | 1 | -4
COc1ccccc1CNC(=O)COC(=O)c1n[nH]c2ccccc12 | -7 | 0 | 13 | 21 | 0 | -5
CC(=O)Nc1ccc(SCC(=O)Nc2ccccc2-c2ccccc2)cc1 | -11 | 1 | 8 | 30* | -2 | -4
CN1C(=O)c2cccc3c(Br)ccc(c23)C1=O | 16 | 1 | -17 | -12 | -4 | 6
CCCOc1ccc(/C=C/C(=O)N2CCN(C(=O)c3ccco3)CC2)cc1OC | 11 | 3 | 2 | -7 | -3 | -3
CCC(=O)NC1(C(F)(F)F)C(=O)Nc2c1c(=O)[nH]c(=O)n2CC(C)C (configuration not stated) | -17 | 0 | -18 | 8 | -3 | 16
Cn1c(SCCN2CCCC2)nnc1C1CCN(S(=O)(=O)c2cccc(F)c2)CC1 | 10 | 2 | 63* | -13 | -11 | -31
O=C(COC(=O)c1cc(-c2cccc(Br)c2)nc2ccccc12)NCC1CCCO1 (configuration not stated) | -14 | 0 | 4 | 28* | 3 | 8
SMILES | CHO-K1 Ca PAM | CHO-K1 Ca ag | CHRM1 antagonist | CHO-K1 Ca antag | M1 ag | M1 PAM
Cc1nc2nc(C)c(CCC(=O)NC(C)c3ccc4c(c3)OCCO4)c(C)n2n1 (configuration not stated) | 5 | 1 | 68* | -1 | -6 | -10
COc1ccccc1C(=O)COC(=O)CCNS(=O)(=O)c1ccc(C)c(C)c1 | -16 | 1 | 2 | -12 | 7 | 16
Cc1noc(C)c1-c1ccc(C(=O)NCc2ccc(Cl)cc2)c2occc12 | 17 | 1 | -17 | -24 | -1 | 6
Cc1cccnc1NC(=O)c1cccc(S(=O)(=O)N2CCCc3ccccc32)c1 | -24 | 3 | -8 | 0 | 0 | 19
COc1ccc(N2CCN(c3nc(NCCO)nc(N4CCOCC4)n3)CC2)cc1 | -8 | 1 | -4 | 27* | 0 | 12
CCOc1ccc(CN2CCN(S(=O)(=O)c3ccc(NC(C)=O)cc3)CC2)cc1 | 7 | 22* | -6 | -7 | -11 | 7
CSc1ccccc1NC(=O)c1ccccc1 | 10 | 16* | -11 | 0 | -4 | 8
ON=C(CCc1ccccc1)c1ccccc1 | -2 | 0 | -13 | 10 | 0 | 9
Cc1nc(-c2ccccn2)sc1C(=O)O | 6 | 0 | -2 | 2 | -5 | 8
c1ccc(SCCc2ccncc2)cc1 | 4 | 1 | 101* | 6 | -9 | -29
Cc1ccccc1OCC(=O)NNC(=S)NC(=O)c1ccco1 | -6 | 0 | -2 | -2 | 18* | 7
COC(=O)c1ccc(NC(=O)C2CCCN2S(=O)(=O)c2ccc(F)cc2)cc1 (configuration not stated) | 6 | 1 | -26 | -6 | -1 | -2
O=C(c1cc2ccccc2oc1=O)N(Cc1cccc(Br)c1)C1CCS(=O)(=O)C1 (configuration not stated) | 3 | 1 | -7 | -5 | -1 | 2
CCOC(=O)c1ccc(N2Cc3ccccc3C2=N)cc1 | 21 | 0 | 70* | -10 | -6 | -21
O=C(c1ccco1)N1N=C(c2ccc3nccnc3c2)CC1c1ccccc1 (configuration not stated) | 47* | 4 | -8 | -38 | -2 | 9
CCN=C1SC(CC(=O)Nc2ccccc2)C(=O)N1CC (configuration not stated) | 14 | 8 | 29*! | -5 | 2 | -16
CCOc1ccc(NS(=O)(=O)c2ccc(C(=O)N3CCCCC3)cc2)cc1 | -19 | 19* | 15 | 6 | 23* | -12
O=C(COc1ccc(C(=O)NCc2cccnc2)cc1)Nc1cccc(C(F)(F)F)c1 | -27 | 9 | 36* | 13 | -2 | -18
COCCNC(=O)c1ccc(N2CC3CC(C2)c2cccc(=O)n2C3)c(NC(=O)c2cc(OC)cc(OC)c2)c1 (configuration not stated) | 22 | 0 | -17 | -21 | 0 | 16
CCOC(=O)/C(=C\C=C1/Sc2cc(OCC)c(OCC)cc2N1CC)C(C)=O | -2 | 38* | 24 | 18 | 44* | -15
COc1ccc(S(=O)(=O)N2CCN(C(=O)c3cccnc3)CC2)cc1OC | 9 | 1 | -13 | -10 | -4 | 4
